Data on one compound can be found in the supplement of paper PMC11732987, “Enantioselective OTUD7B fragment discovery through chemoproteomics screening and high-throughput optimisation” (Communications Chemistry, 2025).

Unmarked numbers belong to inactive results.

What all share (assay): log2 ratio of Biotin-Ahx-Ub-VS probe labelling (fragment/DMSO); higher = less target engagement (more negative = stronger competition), active = hit call of the paper (q ≤ 0.05, log2 ratio ≤ -1)
Common to all, as to conditions: compound concentration: 200 uM; treatment time: 3 h

Experiment [1] has as its target T1, USP42 (UniProt Q9H9J4).
T1 sequence (whole entry): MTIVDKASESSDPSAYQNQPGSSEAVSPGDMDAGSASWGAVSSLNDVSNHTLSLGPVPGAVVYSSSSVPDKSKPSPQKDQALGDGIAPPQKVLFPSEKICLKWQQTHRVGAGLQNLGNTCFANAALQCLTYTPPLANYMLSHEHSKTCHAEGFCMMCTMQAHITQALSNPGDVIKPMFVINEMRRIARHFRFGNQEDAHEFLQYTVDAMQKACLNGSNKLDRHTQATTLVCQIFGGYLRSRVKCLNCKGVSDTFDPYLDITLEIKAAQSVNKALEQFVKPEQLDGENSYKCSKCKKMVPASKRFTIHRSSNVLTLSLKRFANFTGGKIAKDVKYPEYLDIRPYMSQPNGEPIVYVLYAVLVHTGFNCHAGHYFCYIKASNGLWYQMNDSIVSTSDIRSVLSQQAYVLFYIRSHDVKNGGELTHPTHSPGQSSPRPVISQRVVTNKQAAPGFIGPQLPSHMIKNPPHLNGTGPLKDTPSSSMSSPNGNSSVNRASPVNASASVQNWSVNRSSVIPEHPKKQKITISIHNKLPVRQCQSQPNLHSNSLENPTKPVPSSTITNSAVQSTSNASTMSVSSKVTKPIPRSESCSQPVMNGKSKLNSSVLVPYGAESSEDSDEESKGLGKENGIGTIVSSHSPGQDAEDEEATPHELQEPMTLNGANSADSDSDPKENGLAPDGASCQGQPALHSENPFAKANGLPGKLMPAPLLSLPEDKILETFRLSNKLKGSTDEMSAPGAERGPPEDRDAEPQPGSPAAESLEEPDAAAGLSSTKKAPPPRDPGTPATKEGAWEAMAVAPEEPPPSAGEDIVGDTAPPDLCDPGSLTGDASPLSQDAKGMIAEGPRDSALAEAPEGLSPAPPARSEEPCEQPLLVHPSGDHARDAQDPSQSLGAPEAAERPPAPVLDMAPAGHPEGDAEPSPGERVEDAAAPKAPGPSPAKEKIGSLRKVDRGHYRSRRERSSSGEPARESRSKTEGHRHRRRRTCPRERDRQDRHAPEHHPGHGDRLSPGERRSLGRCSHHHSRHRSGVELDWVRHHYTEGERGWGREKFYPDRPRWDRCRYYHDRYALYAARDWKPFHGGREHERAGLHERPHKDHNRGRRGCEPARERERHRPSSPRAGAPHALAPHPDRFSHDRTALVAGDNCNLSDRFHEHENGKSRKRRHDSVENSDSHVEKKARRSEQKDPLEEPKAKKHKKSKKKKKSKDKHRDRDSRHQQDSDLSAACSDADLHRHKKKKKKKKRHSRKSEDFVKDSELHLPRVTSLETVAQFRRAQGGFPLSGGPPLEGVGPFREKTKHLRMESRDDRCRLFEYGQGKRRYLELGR
In a few lines:
(§1)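 Each value is an average log2 ratio of fragment to vehicle, tested by unpaired t-test. The underlying Spectronaut label-free quantities were global-median-normalised, and only proteins with ≥2 unique peptides were included. Triplicate HEK293T lysate samples (495 µg) were exposed to fragment at 200 µM or vehicle for 3 h, then to Biotin-Ahx-Ub-VS at 0.5 µM final for 1 h, before NeutrAvidin enrichment of labelled DUBs, LysC and trypsin digestion, and diaPASEF LC-MS/MS.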

Experiment [2] addresses USP46 (UniProt P62068). An outline of the steps: as §1
The target of experiment [3] is T2, USP47 (UniProt Q96K76).
T2 sequence (whole entry): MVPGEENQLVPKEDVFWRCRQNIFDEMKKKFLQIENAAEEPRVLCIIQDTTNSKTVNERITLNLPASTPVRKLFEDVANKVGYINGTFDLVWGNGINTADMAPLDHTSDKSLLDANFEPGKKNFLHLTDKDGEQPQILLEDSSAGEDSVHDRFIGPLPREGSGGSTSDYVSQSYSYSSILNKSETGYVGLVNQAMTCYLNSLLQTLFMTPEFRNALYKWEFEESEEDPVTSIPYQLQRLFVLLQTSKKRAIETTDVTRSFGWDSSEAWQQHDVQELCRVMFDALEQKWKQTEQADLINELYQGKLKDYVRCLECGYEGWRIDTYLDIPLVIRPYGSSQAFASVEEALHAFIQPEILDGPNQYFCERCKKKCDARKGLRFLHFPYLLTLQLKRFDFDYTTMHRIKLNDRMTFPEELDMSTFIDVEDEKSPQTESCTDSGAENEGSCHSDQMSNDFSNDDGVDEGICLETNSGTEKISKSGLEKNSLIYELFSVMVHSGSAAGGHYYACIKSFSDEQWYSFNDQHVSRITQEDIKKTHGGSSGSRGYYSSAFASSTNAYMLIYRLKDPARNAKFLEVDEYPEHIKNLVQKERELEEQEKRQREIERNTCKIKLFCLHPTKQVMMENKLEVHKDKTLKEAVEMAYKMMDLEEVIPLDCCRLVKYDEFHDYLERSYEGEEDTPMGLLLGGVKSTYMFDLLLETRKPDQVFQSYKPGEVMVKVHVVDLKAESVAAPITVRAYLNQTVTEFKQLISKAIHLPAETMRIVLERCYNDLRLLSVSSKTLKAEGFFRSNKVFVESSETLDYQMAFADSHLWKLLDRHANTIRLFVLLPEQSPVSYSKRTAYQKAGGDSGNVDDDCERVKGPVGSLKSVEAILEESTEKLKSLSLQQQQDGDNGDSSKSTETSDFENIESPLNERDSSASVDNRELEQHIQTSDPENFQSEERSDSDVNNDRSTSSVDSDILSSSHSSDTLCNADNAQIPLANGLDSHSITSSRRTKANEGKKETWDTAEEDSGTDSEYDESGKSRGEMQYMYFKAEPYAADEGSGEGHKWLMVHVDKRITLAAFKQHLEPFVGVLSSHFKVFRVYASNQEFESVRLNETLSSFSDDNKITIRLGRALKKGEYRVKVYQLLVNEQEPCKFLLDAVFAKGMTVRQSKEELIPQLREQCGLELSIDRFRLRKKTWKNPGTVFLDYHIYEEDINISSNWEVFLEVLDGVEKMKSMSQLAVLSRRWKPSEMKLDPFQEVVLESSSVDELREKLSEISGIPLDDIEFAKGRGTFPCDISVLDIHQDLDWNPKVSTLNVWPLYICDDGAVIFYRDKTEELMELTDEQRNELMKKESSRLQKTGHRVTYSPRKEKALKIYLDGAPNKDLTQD
In a few lines: as §1

Experiment [4] has as its target T3, USP48 (UniProt Q86UV5).
T3 sequence (whole entry): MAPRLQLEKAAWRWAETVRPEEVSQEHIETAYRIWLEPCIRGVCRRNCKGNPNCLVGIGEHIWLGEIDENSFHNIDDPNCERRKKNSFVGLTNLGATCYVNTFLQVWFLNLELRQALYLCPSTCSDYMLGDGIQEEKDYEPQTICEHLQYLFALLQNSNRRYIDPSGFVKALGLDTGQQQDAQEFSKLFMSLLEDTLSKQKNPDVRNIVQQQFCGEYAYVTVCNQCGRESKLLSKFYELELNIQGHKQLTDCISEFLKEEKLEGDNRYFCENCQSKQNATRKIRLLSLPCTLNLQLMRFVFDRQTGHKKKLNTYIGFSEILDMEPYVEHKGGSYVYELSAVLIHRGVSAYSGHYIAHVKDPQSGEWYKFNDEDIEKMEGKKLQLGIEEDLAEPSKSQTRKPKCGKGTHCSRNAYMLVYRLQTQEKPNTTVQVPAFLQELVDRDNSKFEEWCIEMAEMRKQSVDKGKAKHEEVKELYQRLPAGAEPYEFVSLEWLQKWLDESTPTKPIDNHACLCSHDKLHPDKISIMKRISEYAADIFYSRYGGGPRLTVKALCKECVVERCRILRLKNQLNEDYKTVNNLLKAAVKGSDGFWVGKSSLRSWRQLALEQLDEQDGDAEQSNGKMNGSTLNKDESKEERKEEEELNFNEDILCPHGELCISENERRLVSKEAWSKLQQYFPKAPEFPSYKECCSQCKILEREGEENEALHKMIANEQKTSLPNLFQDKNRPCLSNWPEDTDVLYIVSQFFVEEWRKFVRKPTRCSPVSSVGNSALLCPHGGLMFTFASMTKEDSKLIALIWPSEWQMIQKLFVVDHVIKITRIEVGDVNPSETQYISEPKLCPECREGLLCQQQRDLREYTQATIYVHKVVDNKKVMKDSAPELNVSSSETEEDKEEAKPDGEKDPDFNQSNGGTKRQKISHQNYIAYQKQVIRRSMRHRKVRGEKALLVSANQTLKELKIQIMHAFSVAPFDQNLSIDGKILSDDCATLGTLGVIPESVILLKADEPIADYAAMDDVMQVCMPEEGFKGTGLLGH
An outline of the steps:
as §1

For experiment [5], the target named is T4, USP5 (UniProt P45974).
T4 sequence (whole entry): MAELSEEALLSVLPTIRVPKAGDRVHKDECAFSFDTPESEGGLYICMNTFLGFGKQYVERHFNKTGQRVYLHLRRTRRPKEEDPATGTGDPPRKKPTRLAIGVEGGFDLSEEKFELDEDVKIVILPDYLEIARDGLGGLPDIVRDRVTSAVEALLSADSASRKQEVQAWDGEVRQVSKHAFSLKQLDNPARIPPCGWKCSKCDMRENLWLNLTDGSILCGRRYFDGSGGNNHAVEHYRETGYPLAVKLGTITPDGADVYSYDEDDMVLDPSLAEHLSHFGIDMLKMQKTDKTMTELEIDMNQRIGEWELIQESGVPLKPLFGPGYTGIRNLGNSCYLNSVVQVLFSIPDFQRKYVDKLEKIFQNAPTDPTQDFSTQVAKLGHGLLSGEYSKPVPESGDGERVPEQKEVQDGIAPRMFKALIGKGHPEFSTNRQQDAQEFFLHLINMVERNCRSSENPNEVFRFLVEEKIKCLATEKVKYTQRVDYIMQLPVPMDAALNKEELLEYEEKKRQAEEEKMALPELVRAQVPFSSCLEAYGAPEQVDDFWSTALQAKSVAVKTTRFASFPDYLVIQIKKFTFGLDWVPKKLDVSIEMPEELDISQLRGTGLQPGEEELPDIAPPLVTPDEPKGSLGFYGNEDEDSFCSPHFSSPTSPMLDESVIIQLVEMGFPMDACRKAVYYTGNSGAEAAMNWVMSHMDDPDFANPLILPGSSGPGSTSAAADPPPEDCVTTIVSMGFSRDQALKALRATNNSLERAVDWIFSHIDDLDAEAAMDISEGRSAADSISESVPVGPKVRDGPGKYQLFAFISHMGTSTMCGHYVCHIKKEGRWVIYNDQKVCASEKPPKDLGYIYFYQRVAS
In a few lines: as §1

Experiment [6] deals with USP54 (UniProt Q70EL1). An outline of the steps:
as §1

The target in experiment [7] is USP7 (UniProt Q93009). In a few lines: as §1
Experiment [8] addresses T5, USP8 (UniProt P40818).
T5 sequence (whole entry): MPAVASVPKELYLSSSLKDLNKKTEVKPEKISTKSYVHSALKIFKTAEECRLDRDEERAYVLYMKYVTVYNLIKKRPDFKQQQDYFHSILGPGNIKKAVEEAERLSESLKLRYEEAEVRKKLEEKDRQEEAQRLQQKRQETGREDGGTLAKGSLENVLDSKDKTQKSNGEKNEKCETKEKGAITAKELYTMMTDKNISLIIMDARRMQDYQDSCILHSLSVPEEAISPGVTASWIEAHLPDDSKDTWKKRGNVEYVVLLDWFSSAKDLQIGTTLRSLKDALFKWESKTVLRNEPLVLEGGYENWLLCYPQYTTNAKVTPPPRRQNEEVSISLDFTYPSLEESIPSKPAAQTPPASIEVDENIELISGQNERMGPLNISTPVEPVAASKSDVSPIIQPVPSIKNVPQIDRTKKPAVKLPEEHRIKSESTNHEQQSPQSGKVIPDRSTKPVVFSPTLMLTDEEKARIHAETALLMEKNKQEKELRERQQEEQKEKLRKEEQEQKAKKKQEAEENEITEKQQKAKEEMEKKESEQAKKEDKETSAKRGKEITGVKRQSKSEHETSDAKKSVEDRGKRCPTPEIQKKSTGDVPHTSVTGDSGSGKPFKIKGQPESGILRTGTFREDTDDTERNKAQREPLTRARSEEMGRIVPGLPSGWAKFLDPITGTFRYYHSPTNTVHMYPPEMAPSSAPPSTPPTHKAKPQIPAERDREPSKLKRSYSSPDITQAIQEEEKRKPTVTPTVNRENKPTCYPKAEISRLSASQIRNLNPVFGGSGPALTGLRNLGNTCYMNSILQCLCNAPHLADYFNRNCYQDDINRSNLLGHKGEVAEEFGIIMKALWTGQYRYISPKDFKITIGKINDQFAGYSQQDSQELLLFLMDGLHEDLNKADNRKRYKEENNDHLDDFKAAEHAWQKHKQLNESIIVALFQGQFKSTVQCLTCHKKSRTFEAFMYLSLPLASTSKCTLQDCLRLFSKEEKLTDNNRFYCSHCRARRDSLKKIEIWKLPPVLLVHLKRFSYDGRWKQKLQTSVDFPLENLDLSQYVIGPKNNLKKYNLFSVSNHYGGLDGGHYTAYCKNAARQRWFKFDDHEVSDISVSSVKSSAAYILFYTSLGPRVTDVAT
An outline of the steps:
as §1

Experiment [9] deals with USP9X (UniProt Q93008). In a few lines:
as §1

In experiment [10] the target is UniProt O00487. In a few lines:
as §1

UniProt O00487, sequence (O00487 whole entry): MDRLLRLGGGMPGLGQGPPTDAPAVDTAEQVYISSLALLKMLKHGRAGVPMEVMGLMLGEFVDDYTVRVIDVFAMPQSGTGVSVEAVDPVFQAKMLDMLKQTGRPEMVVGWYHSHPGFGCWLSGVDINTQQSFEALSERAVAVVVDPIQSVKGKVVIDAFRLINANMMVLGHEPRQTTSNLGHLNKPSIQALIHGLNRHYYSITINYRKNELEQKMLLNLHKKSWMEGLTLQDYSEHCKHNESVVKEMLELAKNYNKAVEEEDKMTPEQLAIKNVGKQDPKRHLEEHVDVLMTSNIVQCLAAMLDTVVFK
USP46, sequence (P62068 whole entry): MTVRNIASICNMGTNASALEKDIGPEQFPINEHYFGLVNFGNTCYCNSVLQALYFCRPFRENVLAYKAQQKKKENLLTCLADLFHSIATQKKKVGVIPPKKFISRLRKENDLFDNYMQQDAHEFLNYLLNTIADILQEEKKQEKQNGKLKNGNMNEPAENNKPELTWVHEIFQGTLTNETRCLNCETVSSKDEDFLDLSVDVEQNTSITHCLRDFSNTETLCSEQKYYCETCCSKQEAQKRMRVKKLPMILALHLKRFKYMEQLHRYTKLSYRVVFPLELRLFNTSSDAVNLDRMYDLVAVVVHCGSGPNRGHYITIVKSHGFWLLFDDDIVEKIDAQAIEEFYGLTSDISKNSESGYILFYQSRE
USP54, sequence (Q70EL1 whole entry): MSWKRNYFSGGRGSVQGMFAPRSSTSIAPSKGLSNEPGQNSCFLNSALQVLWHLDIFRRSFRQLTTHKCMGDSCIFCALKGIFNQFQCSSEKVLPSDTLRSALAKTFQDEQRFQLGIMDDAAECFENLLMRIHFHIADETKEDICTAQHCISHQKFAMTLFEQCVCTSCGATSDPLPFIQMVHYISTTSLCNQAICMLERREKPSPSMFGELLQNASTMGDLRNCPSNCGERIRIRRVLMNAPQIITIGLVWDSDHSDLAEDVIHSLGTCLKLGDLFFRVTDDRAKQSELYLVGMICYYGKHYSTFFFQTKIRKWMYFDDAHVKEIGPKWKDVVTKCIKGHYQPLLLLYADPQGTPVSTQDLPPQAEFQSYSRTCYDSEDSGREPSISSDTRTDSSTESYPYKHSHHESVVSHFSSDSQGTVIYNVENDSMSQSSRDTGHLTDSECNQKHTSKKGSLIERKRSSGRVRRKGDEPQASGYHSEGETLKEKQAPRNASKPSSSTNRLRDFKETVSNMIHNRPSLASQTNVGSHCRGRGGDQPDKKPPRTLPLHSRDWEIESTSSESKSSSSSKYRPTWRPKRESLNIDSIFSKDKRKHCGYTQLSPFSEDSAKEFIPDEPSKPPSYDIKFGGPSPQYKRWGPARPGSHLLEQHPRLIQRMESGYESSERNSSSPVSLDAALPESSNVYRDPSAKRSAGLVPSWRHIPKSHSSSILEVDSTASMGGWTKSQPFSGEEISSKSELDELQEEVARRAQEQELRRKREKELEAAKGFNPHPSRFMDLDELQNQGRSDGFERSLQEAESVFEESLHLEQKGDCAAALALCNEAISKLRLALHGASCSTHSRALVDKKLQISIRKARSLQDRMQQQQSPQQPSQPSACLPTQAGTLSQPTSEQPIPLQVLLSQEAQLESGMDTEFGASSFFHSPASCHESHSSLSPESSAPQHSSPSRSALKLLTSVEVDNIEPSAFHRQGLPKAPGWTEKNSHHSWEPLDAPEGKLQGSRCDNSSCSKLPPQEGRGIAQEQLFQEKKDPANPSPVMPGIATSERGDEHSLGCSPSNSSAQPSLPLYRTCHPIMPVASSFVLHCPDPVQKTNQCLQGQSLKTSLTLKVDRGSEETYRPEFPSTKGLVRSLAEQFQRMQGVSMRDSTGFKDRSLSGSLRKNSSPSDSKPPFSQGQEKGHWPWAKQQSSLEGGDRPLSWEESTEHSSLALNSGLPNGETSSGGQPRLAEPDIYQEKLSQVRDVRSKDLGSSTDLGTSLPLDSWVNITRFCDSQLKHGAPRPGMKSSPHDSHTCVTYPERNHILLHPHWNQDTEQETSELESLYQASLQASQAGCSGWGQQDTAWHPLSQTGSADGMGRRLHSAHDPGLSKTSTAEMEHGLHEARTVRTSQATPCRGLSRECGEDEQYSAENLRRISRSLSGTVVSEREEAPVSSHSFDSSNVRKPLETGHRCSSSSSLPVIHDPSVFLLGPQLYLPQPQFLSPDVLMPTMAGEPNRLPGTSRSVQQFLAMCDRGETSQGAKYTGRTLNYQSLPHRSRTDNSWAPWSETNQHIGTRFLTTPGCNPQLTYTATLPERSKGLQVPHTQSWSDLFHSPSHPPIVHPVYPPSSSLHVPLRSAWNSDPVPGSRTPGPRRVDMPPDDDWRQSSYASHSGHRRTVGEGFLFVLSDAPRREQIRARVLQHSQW
USP9X, sequence (Q93008 whole entry): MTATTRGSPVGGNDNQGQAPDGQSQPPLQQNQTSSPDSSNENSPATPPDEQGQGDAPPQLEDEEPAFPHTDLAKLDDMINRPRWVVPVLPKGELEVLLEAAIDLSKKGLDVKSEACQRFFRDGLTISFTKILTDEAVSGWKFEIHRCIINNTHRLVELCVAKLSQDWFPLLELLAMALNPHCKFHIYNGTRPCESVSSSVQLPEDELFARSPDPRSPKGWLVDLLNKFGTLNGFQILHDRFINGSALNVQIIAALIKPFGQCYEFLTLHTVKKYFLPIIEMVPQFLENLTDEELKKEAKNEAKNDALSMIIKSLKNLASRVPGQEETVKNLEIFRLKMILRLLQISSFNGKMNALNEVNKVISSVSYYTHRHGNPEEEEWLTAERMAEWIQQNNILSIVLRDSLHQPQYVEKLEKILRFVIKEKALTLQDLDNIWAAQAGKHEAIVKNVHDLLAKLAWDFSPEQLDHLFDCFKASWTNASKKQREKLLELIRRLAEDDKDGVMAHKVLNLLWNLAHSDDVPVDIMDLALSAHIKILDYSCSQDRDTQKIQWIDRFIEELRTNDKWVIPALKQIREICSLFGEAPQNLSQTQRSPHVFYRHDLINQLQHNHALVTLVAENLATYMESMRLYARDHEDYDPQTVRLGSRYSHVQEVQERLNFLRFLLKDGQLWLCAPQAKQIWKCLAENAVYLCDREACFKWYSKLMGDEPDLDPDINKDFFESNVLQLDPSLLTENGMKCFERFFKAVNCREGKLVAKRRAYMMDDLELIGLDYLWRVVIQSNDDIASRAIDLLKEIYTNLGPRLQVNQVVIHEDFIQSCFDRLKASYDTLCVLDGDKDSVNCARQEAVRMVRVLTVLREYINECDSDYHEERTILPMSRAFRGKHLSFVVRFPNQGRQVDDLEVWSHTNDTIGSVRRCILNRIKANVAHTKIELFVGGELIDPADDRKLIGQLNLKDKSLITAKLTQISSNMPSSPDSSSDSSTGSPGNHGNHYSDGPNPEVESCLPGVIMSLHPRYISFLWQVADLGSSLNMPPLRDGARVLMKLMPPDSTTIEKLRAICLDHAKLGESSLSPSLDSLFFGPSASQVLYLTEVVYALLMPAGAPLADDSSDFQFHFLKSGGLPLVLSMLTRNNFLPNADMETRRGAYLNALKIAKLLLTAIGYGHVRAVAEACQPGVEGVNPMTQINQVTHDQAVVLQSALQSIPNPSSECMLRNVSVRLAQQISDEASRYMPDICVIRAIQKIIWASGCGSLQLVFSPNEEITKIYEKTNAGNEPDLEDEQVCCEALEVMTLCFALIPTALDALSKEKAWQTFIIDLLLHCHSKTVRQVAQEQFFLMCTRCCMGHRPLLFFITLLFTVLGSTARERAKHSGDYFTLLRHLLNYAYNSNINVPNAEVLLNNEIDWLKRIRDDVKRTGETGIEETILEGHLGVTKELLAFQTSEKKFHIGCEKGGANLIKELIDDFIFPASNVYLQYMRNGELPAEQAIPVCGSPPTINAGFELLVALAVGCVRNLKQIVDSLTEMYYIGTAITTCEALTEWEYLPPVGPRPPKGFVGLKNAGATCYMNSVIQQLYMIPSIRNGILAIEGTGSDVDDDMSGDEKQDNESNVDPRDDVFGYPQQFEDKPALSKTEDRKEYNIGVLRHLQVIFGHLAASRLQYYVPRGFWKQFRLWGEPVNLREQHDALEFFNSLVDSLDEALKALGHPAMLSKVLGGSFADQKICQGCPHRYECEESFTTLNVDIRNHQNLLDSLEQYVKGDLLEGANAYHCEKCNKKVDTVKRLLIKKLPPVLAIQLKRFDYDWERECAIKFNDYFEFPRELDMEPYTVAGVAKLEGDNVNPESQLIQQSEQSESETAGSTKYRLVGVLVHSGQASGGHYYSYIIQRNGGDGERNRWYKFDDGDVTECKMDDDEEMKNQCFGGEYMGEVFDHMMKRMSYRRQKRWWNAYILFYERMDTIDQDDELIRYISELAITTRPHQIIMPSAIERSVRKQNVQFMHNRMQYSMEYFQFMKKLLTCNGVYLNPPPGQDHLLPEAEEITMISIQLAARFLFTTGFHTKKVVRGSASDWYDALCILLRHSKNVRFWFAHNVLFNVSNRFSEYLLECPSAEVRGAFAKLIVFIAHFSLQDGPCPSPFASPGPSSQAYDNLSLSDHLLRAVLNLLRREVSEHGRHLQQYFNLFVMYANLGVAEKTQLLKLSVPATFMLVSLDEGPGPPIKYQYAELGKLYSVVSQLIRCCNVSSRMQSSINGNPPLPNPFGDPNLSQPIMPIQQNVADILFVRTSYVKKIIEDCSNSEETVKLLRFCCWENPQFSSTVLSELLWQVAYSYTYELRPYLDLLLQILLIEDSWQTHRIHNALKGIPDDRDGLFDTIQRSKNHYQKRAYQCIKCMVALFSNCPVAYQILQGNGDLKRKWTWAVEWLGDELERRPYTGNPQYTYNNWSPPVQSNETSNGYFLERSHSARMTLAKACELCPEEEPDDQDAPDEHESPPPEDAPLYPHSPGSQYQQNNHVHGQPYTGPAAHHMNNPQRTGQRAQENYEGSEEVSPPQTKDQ

With `Cn1cc(CN(Cc2ccc(Cl)cc2)C(=O)CCl)cn1`, the “log2 ratio of Biotin-Ahx-Ub-VS probe labelling” value in [1] was 0.553; in [2], -0.635; in experiment [3], -1.45 (active); in experiment [4] it was -0.598; in experiment [5] it was 0.00584; in experiment [6], -0.648. The “log2 ratio of Biotin-Ahx-Ub-VS probe labelling” value in [7] was -3.08 (active); in [8], 0.0316; in [9] it was -0.441; in experiment [10], 0.0261.
